High-throughput results as filed in PubChem.
NPSR antag: neuropeptide S receptor (human) antagonism, cAMP | Potency, µM (highest dose often 38.3 µM), usual class: inhibitors | CHO-NPSR cells, cAMP TR-FRET, antagonist mode | actives 1% (n = 220,000) | Q6W5P4; further: nearly all actives have a fitted effect of over 50% in size
ClpP mod: qHTS Assay for Activators of ClpP. purified B. subtilis ClpP, FRET peptide cleavage, 20 min. Potency, µM (top dose mostly 57.5 µM). actives 1.9% (n = 340,000); active means well fitted falling curve with a large enough effect; inconclusive means small, poorly fitted or top-dose-only effect; inactive means no such curve, though single readings can be large or run the other way; further: the source files actives as falling curves though it sought activators and does not explain the sign; nearly all actives have a fitted effect of over 65% in size
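Buffer: 100 mM Tris/HCl pH8, 100 mM KCl, 0.05% low protease BSA, 2.5% glycerol, 0.01% Tween-20. ClpP 10 microg/mL final; 20 min RT; delta FRET normalized to ADEP and DMSO controls.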
IL2 activator: IL-2 activation | actives 0.065% (n = 360,000) | activation, % (series mostly up to about 46 µM) | IL-2 activation reporter assay, cell-based qHTS; stimulated with anti-CD3/CD4/CD28 beads; in transgenic mouse T cells; in the data active means activation above about 50%; inconclusive means mostly about 30% to 49%
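Unstimulated transgenic mouse T cells, 750 per well, received compound and, after 60 minutes, anti-CD3/anti-CD4 bead plus anti-CD28 stimulation. EGFP and DsRed were quantified after 18 hours.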
PKM2 activator: increases activity of human pyruvate kinase M2 | P14618 | actives 0.34% (n = 260,000) | purified PKM2, Kinase-Glo ATP luminescence, activation; response scale: 0% is enzyme alone, no compound | Potency, µM (series often up to 57.5 µM), actives largely listed as activators; further: nearly all actives have a fitted effect of over 55% in size
Target sequence (P14618 whole entry, looked up): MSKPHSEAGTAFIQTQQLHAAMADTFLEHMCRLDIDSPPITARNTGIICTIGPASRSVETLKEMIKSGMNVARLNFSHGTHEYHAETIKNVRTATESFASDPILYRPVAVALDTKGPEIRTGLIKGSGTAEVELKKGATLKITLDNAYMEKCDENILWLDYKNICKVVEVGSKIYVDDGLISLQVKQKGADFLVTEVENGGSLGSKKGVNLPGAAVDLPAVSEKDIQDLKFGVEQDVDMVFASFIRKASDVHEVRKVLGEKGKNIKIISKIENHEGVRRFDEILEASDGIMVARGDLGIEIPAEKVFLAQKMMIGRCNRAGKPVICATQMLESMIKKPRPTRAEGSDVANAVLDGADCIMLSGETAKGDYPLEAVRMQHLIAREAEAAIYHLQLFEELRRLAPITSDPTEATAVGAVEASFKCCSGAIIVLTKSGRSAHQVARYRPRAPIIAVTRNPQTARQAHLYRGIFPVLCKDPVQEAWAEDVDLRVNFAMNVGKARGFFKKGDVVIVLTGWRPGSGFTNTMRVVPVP
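Purified hPK-M2 (>95% pure) converted ADP (0.1 mM final) to ATP with 0.5 mM PEP in 50 mM imidazole pH7.2, KCl, MgCl2, Tween 20, BSA; 1 h at room temperature. ATP detected by Kinase-Glo luminescence.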
HeLa tox: counter-screen for pyruvate kinase M2 activators: HeLa cytotoxicity. shares compounds with PKM2 activator. HeLa viability, CellTiter-Glo ATP luminescence, 24 h. activity change, negative = cytotoxicity, % at 57.5 µM. 230 tested, under 10 active
Numbers stand for hits; [ ] = remark or other dose. This is a sample that favours compounds with a hit; in the whole collection about 2% have one here. Unless noted, the call rests on the fitted dose curve; in most records, active means well fitted curve in the direction sought with a large enough effect; inconclusive means small, poorly fitted or top-dose-only effect, or another doubt; inactive means no such curve, though single readings can be large; an effect the other way counts as inactive or inconclusive.

COc1cccc(NC(=O)Cn2cc(C(=O)c3ccco3)c3ccccc32)c1 was read as ClpP mod inactive.
`COc1ccc(S(=O)(=O)N2CCN(S(=O)(=O)c3ccc4c(c3)OCCO4)CC2)cc1` gave NPSR antag inactive, ClpP mod inactive, IL2 activator inactive, PKM2 activator 0.22µM and HeLa tox inconclusive.
Screening CC(=O)NC1(NC(C)=O)CCN(C)C(c2ccccc2)C1C (stereo not drawn) returned NPSR antag inactive, ClpP mod inactive, IL2 activator inactive and PKM2 activator inactive.
For Cc1ccc(NC(=O)C(Cc2ccccc2)NS(=O)(=O)c2ccc3c(c2)c(=O)n(C)c(=O)n3C)c(C)c1 (stereo not drawn) the results were ClpP mod inactive.
`CCOC(=O)c1c(-c2ccccc2)csc1NC(=O)CSc1nnnn1C` gave NPSR antag inconclusive, ClpP mod inactive, IL2 activator inactive, PKM2 activator 3.5µM and HeLa tox inconclusive.
Screening Cc1ccc(S(=O)(=O)N2CCN(c3ccc([N+](=O)[O-])c(Sc4nncn4C)c3)CC2)cc1 returned NPSR antag inactive, ClpP mod inactive, IL2 activator inactive, PKM2 activator 0.2µM and HeLa tox inactive.
`COC(=O)[C@@]12CCCN1[C@H](c1ccc(-c3ccc(OC)cc3)c(OC)c1)[C@@H]1C(=O)N(C)C(=O)[C@@H]12` gave ClpP mod inactive and IL2 activator inactive.
`O=C(CCCn1c(=S)[nH]c2cc3c(cc2c1=O)OCO3)NC1CC1` gave NPSR antag inactive, ClpP mod inactive, IL2 activator inactive, PKM2 activator 2.8µM and HeLa tox inactive.
For Cc1ccc(NC(=O)CSC2=C(C#N)C(c3ccco3)C3=C(CCCC3=O)N2)cc1 (stereo not drawn) the results were NPSR antag inconclusive, ClpP mod inactive, IL2 activator inactive, PKM2 activator 4.5µM and HeLa tox inactive.
For C[C@H]1CN=C(Nc2ccccc2)N1CCCC1CCCCC1 the results were ClpP mod inactive, IL2 activator inactive and PKM2 activator inactive.
`Cc1ccc(-c2nc3ccccn3c2Nc2ccccc2)o1` gave NPSR antag inactive, ClpP mod inactive, IL2 activator inactive, PKM2 activator 2.2µM and HeLa tox inactive.
`O=C(COc1ccc(/C=N/NC(=O)c2ccc(O)cc2)cc1)Nc1cccc([N+](=O)[O-])c1` gave NPSR antag inactive, ClpP mod inactive, IL2 activator inactive and PKM2 activator inactive.
For N#C/C(=C\c1cccnc1)C(=O)Nc1cccc(Cl)c1 the results were NPSR antag inactive, ClpP mod inactive, IL2 activator inactive and PKM2 activator 5.6µM.
Cn1c2cc(C#N)sc2c2cnn(Cc3ccccc3F)c(=O)c21 was read as HeLa tox inactive.
Screening Cn1c2cc([N+](=O)[O-])sc2c2cnn(Cc3ccccc3F)c(=O)c21 returned HeLa tox inactive.
For Cc1cc2c(s1)c1c(C)nn(Cc3ccccc3F)c(=O)c1n2C the results were HeLa tox inactive.
Screening O=S(=O)(c1ccc2c(c1)OCCO2)N1CCN(S(=O)(=O)c2ccccc2F)CC1 returned HeLa tox inactive.
Cc1ccc(CCC(=O)Nc2nccs2)o1 was read as NPSR antag inactive, ClpP mod inactive, IL2 activator inactive, PKM2 activator 20µM and HeLa tox inactive.
CC(C)(C)c1ccc(CN2N=Nc3ccccc3S2(=O)=O)cc1 was read as NPSR antag 10µM, ClpP mod inactive, IL2 activator inactive, PKM2 activator 3.2µM and HeLa tox inconclusive.
`O=C(CCc1nc2ccccc2s1)N1CCN(S(=O)(=O)c2cccs2)CC1` gave NPSR antag inactive, ClpP mod inactive, IL2 activator inactive and PKM2 activator inconclusive.
`Nc1ncnc2oc(-c3ccoc3)c(-c3ccco3)c12` gave ClpP mod inactive.
Screening COc1ccc2nc(C)cc(Nc3ccc(C(=O)O)cc3)c2c1 returned ClpP mod inactive and IL2 activator inactive.
`COC(=O)C1CCN(S(=O)(=O)CCNC(=O)c2ccccc2)CC1` gave ClpP mod inactive and IL2 activator inactive.
`O=C(CSc1ccc2ccccc2c1)NCCc1ccc(O)c(O)c1` gave NPSR antag inactive, IL2 activator inactive, PKM2 activator 2.8µM and HeLa tox inactive.
Screening Cc1cc(-c2ccc(F)cc2)nc2cc(C(N)=O)nn12 returned NPSR antag inactive, ClpP mod inconclusive, IL2 activator inactive and PKM2 activator inactive.
`Cc1cc2c(s1)c1cnn(Cc3ccc(-c4ccccc4)cc3)c(=O)c1n2C` gave HeLa tox inactive.
O=S(=O)(c1ccccc1)N1CCN(C(=S)Nc2ccccc2)CC1 was read as ClpP mod inactive, IL2 activator inactive and PKM2 activator inactive.
For O=S(=O)(NC1CCN(S(=O)(=O)c2ccc3c(c2)OCCO3)C1)c1c(F)cccc1F (stereo not drawn) the results were IL2 activator inactive and HeLa tox inactive.
Screening CCOC(=O)N1CCN(S(=O)(=O)c2ccc(C(=O)N(CCCN(C)C)c3nc4ccc(OC)cc4s3)cc2)CC1 returned ClpP mod inactive, IL2 activator inactive and PKM2 activator inactive.
Screening O=C(NCC1CC1)c1cc2c(c(-c3cccc(-c4ccccc4F)c3)n1)[C@@H](CCO)N(C(=O)CC1CC1)C2 returned ClpP mod inactive and IL2 activator inactive.
Screening Cc1cc2c(s1)c1cnn(Cc3ccc(C)c(F)c3F)c(=O)c1n2C returned HeLa tox inactive.
Screening Cc1cc(NCCO)c2ccccc2n1 returned NPSR antag inactive, ClpP mod inactive, IL2 activator inactive and PKM2 activator inactive.
O=S(=O)(NCCNS(=O)(=O)c1c(F)cccc1F)c1ccc2c(c1)OCCO2 was read as IL2 activator inactive and HeLa tox inactive.
`O=S(=O)(c1ccc2c(c1)OCCO2)N1CCN(S(=O)(=O)c2c(F)ccc(O)c2F)CC1` gave HeLa tox inactive.
`Cc1ccc(Cl)c(OCC(=O)OCC(=O)NC2CCCc3ccccc32)c1` (stereo not drawn) gave NPSR antag inactive, ClpP mod inactive, IL2 activator inactive and PKM2 activator inactive.
`NS(=O)(=O)c1ccc2c(c1)oc(=O)c1cc(S(N)(=O)=O)ccc12` gave NPSR antag inactive, IL2 activator inactive, PKM2 activator 0.35µM and HeLa tox inactive.
Screening CN(c1ccccc1)S(=O)(=O)c1cccc(C(=O)NCCc2ccc(O)c(O)c2)c1 returned NPSR antag inactive, IL2 activator inactive, PKM2 activator 1.4µM and HeLa tox inactive.
`Cc1ccccc1Cn1nc(C)c(NC(=O)C2(C)CC2(Cl)Cl)c1C` (stereo not drawn) gave NPSR antag inactive, ClpP mod inactive, IL2 activator inactive and PKM2 activator inactive.
